# From PubChem BioAssay (NCATS)
# Results filed as inconclusive are left out. A call without a number means that no potency is given here. Calls of active or inactive are those of the source. The call rests on the fitted dose curve; in most records, active means well fitted curve in the direction sought with a large enough effect; inconclusive means small, poorly fitted or top-dose-only effect, or another doubt; inactive means no such curve, though single readings can be large; an effect the other way counts as inactive or inconclusive.
# Key:
# [1] = target: Phospholipid hydroperoxide glutathione peroxidase GPX4 (Homo sapiens) (UniProt P36969); test: Primary qHTS Assay for Inhibitors of Recombinant Selenoprotein Glutathione Peroxidase 4 (GPX4) (AID 1845192); further: nearly all actives have a fitted effect of over 65% in size; further: potency means the concentration at half of the fitted maximal effect; on activity change, negative = inhibition: series mostly up to about 50 µM
# Outline: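 GR-coupled readout: 100 nM GR, 1 mM GSH, 0.5 mM NADPH; NADPH fluorescence (ex 340/em 450 nm) read at t=0 and after 15 min RT. GPX4 200 nM, preincubated 30 min with compound; substrate 0.5 mM CHP.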
# [2] = target: Luciferin 4-monooxygenase (Photinus pyralis) (UniProt P08659); test: Primary firefly luciferase (FLuc) qHTS assay for identification of artifact compounds. (AID 1845220); further: nearly all actives have a fitted effect of over 60% in size; on activity change, negative = inhibition: series mostly up to about 54 µM
# Outline: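 qHTS, 15 min compound preincubation with substrate (10 uM luciferin, 10 uM ATP) at RT, then 10 nM FLuc; 5 min; luminescence; % inhibition vs no-enzyme/DMSO controls, 4-parameter Hill fit.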
# [3] = Primary fluorescence-based thiol-reactive (MSTI) qHTS assay for identification of artifact compounds. (AID 1845221); further: nearly all actives have a fitted effect of over 65% in size; further: potency means the concentration at half of the fitted maximal effect
# Outline: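 MSTI probe at 4 uM final in 2% DMSO/PBS pH 7.4; compounds, 1 h at room temperature in dark. Fluorescence Ex/Em 525/598 nm, normalised to Acetyl-MSTI and MSTI, fitted to 4-parameter Hill.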
# [4] = test system: Nanoluciferase (engineered Oplophorus gracilirostris luciferase); test: Primary Nanoluciferase (NLuc) qHTS assay for identification of artifact compounds. (AID 1845222); further: series mostly up to about 54 µM
# Outline: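 Luminescence read-out of secreted NLuc in S16 cell conditioned medium (1:55); compounds tested with 15 min RT preincubation, then Nano-Glo substrate 1:100, 5 min. % inhibition vs no-enzyme and DMSO controls, 4-parameter Hill fit.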
# [5] = Primary redox qHTS assay for identification of artifact compounds. (AID 1845223)
# Outline: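 Amplex Red (25 uM) and HRP (250 mU/mL) in HBSS, with compounds for 15 min, then 250 uM DTT for 30 min, room temperature, dark. Fluorescence 525/598 nm read; normalized to DMSO and 10 uM DA3003; Hill fit.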
# [6] = target: Glutathione peroxidase 1 (Homo sapiens) (UniProt P07203); test: Primary qHTS Assay for Inhibitors of Recombinant Selenoprotein Glutathione Peroxidase 1 (GPX1) (AID 1845191); further: nearly all actives have a fitted effect of over 65% in size
# Outline: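 Recombinant GPX1 (10 nM final) was preincubated with compound for 30 min at room temperature, then reacted with 1 mM GSH, 0.5 mM CHP, 0.5 mM NADPH and 100 nM glutathione reductase; NADPH fluorescence (340/450 nm) was read at 0 and 15 min.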
# [7] = target: Cytochrome P450 3A4 (Homo sapiens) (UniProt P08684); test: qHTS for inhibitors of CYP3A4 against the NCATS DSHEA and TCM libraries (AID 1919971);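 further: inhibition lowers luminescence from luciferin made by CYP3A4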
# Outline: (§1)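 Luminescent P450-Glo readout. Enzyme plus pro-luciferin substrate in manufacturer buffer (typically 100 mM KPO4); 15 min RT preincubation; 1x NADPH regenerating system, 30-45 min RT in the dark; detection reagent 30 min.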
# [8] = target: Cytochrome P450 2D6 (Homo sapiens) (UniProt P10635); test: qHTS for inhibitors of CYP2D6 against the NCATS DSHEA and TCM libraries (AID 1919972)
# Outline: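 Steps: enzyme plus luciferin substrate dispensed; test substances pinned; 15 min RT; 1x NADPH regenerating solution added, 30–45 min RT protected from light; detection reagent, 30 min RT; luminescence measured. Minus-enzyme wells as background.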
# [9] = target: Cytochrome P450 2C9 (Homo sapiens) (UniProt P11712); test: qHTS for inhibitors of CYP2C9 against the NCATS DSHEA and TCM libraries (AID 1919973);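 further: luminogenic pro-luciferin CYP2C9 substrate turned into luciferin with NADPH regeneration; series mostly up to about 34 µM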
# Outline: as §1
# [10] = target: Cytochrome P450 2C19 (Homo sapiens) (UniProt P33261); test: qHTS for inhibitors of CYP2C19 against the NCATS DSHEA and TCM libraries (AID 1919974);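 further: luminescence from luciferin released by CYP2C19 oxidation of a pro-luciferin substrate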
# Outline: as §1
# [11] = KB-3-1 P-gp reporter qHTS against the NCATS DSHEA and TCM libraries (AID 1919975)
# Outline: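 72 h exposure of KB-3-1 cells (DMEM, 10% FBS) to DSHEA/TCM samples, concentration-response; cell viability measured as CellTiter-Glo luminescence after 30 min at room temperature.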
# [12] = target: Cytochrome P450 1A2 (Homo sapiens) (UniProt P05177); test: qHTS for inhibitors of CYPIA2 against the NCATS DSHEA and TCM libraries (AID 1919976);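 further: light from luciferin formed by CYP1A2 from a pro-luciferin substrate; series mostly up to about 37 µM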
# Outline: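 Human CYP1A2 with its pro-luciferin substrate in supplier buffer (typically 100 mM KPO4) was pre-incubated with compounds 15 min at RT. Reaction was started with 1x NADPH regeneration solution and run 30-45 min at RT in the dark, then luminescence was read after P450-Glo detection reagent (30 min RT).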
# [13] = qHTS Counterscreen for compound interference against the NCATS DSHEA and TCM libraries (AID 1919978); details: firefly luciferase detection reagent interference, luminescence
# Outline: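 Read-out is luminescence after 30 min at RT with luciferin detection reagent. Before that, compounds (19.5 nM to 39.8 uM final) sat 15 min at RT with 1 uM D-luciferin or 100 mM potassium phosphate buffer. PTC124 served as intraplate control.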
# [14] = Dual reporter qHTS for agonist of Pregnane X Receptor (hPXR) against the NCATS DSHEA and TCM libraries: Fluorescence readout (AID 1920058)
# Outline: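 hPXR-Luc HepG2 cells (2000/well) in phenol red-free medium with charcoal-stripped FBS attached for 5 h, then were exposed to compounds for about 24 h at 37 °C. Viability was read by CellTiter-Fluor fluorescence (Ex/Em 405/540 nm) after 1 h.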
# [15] = target: Nuclear receptor subfamily 1 group I member 2 (Homo sapiens) (UniProt O75469); test: Dual reporter qHTS for agonist of Pregnane X Receptor (hPXR) against the NCATS DSHEA and TCM libraries: Luminescence readout (AID 1920059)
# Outline: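 hPXR-LucHepG2 cells in phenol red-free DMEM with 5% charcoal-stripped FBS, 2000 cells/well, attached 5 h, then exposed 24 h at 37C to compounds; rifampicin as positive agonist control (2.8 nM–92 uM). Luciferase luminescence read.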
# [16] = Dual reporter qHTS for antagonist of Pregnane X Receptor (hPXR) against the NCATS DSHEA and TCM libraries: Fluorescence Readout (AID 1920061)
# Outline: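 In antagonist mode, 2 uM rifampicin was added to hPXR-Luc HepG2 cells alongside test substances, incubated 24 h at 37 C; luminescence gave reporter activity, and CellTiter-Fluor fluorescence (405/540 nm) gave viability.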
# Sequence of Phospholipid hydroperoxide glutathione peroxidase GPX4 (Homo sapiens) (P36969 whole entry, looked up): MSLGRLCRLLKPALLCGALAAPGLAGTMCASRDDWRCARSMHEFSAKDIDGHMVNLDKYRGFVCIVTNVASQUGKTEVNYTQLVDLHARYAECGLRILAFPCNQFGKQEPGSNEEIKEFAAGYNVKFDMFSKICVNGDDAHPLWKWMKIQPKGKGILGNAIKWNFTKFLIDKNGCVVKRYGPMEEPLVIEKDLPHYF
# Sequence of Glutathione peroxidase 1 (Homo sapiens) (P07203 whole entry, looked up): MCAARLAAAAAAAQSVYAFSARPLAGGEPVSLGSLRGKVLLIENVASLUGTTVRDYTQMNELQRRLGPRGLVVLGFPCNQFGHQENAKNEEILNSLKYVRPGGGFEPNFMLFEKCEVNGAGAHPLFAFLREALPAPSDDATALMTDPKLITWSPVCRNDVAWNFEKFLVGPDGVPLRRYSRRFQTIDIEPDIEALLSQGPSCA
# Sequence of Cytochrome P450 2C19 (Homo sapiens) (P33261 whole entry, looked up): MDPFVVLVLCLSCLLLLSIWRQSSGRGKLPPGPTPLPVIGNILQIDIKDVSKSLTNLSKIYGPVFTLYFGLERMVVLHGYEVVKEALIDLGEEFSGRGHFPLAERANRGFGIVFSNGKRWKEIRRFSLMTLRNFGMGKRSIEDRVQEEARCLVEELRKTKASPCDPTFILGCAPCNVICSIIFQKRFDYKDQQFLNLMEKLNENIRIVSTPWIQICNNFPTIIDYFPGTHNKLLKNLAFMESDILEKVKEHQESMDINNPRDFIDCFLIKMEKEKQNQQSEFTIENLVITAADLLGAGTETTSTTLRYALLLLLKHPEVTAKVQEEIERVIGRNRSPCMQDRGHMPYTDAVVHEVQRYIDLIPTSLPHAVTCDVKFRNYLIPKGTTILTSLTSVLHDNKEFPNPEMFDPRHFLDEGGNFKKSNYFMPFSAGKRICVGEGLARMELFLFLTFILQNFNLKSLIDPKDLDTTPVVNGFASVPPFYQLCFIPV
# Sequence of Cytochrome P450 2C9 (Homo sapiens) (P11712 whole entry, looked up): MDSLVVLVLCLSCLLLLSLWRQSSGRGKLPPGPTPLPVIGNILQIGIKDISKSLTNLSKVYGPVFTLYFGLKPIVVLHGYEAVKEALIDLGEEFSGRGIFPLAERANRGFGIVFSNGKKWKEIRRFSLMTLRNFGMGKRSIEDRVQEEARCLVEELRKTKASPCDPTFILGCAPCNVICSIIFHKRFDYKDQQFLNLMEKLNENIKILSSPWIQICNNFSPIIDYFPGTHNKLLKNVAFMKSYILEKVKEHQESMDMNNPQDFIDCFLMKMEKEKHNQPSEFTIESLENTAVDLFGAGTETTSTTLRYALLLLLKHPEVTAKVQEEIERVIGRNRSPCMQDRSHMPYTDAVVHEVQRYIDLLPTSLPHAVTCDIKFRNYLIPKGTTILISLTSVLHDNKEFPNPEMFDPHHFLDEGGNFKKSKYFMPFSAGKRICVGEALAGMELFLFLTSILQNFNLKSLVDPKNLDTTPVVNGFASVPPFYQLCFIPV
# Sequence of Nuclear receptor subfamily 1 group I member 2 (Homo sapiens) (O75469 whole entry, looked up): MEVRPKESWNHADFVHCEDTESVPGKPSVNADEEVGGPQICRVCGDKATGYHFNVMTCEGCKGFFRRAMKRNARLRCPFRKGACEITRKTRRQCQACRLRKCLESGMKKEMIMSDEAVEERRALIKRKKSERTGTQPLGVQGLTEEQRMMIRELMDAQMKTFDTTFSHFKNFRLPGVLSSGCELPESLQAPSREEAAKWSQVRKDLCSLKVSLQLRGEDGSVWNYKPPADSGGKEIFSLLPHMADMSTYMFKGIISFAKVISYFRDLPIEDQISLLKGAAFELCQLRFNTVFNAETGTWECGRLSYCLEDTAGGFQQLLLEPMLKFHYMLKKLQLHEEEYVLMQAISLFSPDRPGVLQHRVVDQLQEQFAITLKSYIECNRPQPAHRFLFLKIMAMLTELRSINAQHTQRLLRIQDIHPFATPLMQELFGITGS
# Sequence of Cytochrome P450 3A4 (Homo sapiens) (P08684 whole entry, looked up): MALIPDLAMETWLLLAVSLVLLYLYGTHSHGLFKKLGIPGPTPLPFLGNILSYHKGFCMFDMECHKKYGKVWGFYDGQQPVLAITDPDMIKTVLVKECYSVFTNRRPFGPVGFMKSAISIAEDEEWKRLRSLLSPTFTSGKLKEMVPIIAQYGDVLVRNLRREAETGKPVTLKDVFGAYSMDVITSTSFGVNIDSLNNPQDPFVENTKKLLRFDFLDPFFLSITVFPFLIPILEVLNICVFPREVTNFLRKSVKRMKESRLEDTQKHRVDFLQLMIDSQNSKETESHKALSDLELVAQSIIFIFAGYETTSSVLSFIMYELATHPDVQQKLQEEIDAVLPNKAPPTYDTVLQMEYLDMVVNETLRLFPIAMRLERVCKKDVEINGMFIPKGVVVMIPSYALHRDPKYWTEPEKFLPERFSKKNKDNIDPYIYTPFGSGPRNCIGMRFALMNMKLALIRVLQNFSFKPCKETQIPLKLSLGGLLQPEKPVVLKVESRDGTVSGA
# Sequence of Cytochrome P450 1A2 (Homo sapiens) (P05177 whole entry, looked up): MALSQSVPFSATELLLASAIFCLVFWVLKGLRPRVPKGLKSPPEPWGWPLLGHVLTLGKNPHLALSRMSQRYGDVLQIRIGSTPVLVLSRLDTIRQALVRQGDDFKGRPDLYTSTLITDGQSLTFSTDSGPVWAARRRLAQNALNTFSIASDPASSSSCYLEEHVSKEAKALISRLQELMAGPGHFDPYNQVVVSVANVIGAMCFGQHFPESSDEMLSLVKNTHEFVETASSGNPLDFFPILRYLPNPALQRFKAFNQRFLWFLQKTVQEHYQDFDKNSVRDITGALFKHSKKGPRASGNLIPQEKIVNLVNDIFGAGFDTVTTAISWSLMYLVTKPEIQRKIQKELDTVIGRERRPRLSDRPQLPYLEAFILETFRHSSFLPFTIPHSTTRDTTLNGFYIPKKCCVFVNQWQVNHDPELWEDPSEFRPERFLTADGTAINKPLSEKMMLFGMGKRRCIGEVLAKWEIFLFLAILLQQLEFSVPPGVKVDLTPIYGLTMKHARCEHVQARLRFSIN
# Sequence of Cytochrome P450 2D6 (Homo sapiens) (P10635 whole entry, looked up): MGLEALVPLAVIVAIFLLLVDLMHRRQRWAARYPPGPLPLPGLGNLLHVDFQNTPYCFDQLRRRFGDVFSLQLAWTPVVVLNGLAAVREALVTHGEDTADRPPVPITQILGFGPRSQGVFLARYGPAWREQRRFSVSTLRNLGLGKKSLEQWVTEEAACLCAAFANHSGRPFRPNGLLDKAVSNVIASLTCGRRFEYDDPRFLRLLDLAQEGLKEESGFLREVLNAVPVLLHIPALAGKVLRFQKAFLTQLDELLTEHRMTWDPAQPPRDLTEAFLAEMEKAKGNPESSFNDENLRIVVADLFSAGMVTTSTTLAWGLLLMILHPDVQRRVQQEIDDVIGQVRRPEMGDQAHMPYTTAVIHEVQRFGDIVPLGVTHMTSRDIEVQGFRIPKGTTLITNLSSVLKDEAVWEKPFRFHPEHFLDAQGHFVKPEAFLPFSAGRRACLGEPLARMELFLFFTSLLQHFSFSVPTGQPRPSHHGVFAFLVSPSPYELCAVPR
compound,measurement,setting,value
CC[C@@]1(O)C(=O)OCc2c1cc1n(c2=O)Cc2cc3c([N+](=O)[O-])cccc3nc2-1,Potency,[1],35.5 µM (active)
CCN[C@@H]1C[C@H](N)[C@@H](O[C@H]2OC(CN)=CC[C@H]2N)[C@H](O)[C@H]1O[C@H]1OC[C@](C)(O)[C@H](NC)[C@H]1O,Potency,[1],inactive
same,Potency,[2],inactive
same,Potency,[3],inactive
same,Potency,[4],inactive
same,Potency,[5],inactive
CC1C(=O)CC2C3C(O)CC(C(=O)O)C12CC3(C)C (configuration not stated),Potency,[6],inactive
same,Potency,[2],inactive
same,Potency,[4],inactive
same,Potency,[5],inactive
Nc1nc(CC(=O)Nc2ccc(CCNCC(O)c3ccccc3)cc2)cs1 (configuration not stated),Potency,[1],inactive
same,Potency,[2],inactive
same,Potency,[3],inactive
same,Potency,[4],inactive
same,Potency,[5],inactive
COc1ccc2c(c1)O[C@H](O[C@@H]1O[C@H](CO)[C@@H](O)[C@H](O)[C@H]1O)C(=O)N2,Potency,[6],inactive
same,Potency,[2],inactive
same,Potency,[4],inactive
same,Potency,[5],inactive
O=C(O)c1cc(=O)c2c3nc4ccccc4oc-3cc(=O)c2[nH]1,Potency,[1],7.94 µM (active)
CCCn1cnc2c(NCc3ccccc3)nc(N[C@H](CC)CO)nc21,Potency,[1],inactive
same,Potency,[2],inactive
same,Potency,[3],inactive
same,Potency,[4],inactive
C=C1C[C@@]23CC[C@@H]4[C@](C)(C(=O)O)CCC[C@@]4(C)C2=CC[C@H]1C3,Potency,[1],inactive
same,Potency,[2],inactive
same,Potency,[3],inactive
same,Potency,[4],inactive
same,Potency,[5],inactive
Cc1cc(C)c(S(=O)(=O)N(Cc2ccc(-c3cccc(S(C)(=O)=O)c3)cc2)Cc2ccc(C(F)(F)F)o2)c(C)c1,Potency,[1],inactive
same,Potency,[2],inactive
same,Potency,[3],inactive
same,Potency,[4],inactive
COC(=O)[C@@H]1C2CC3c4[nH]c5ccccc5c4CCN3CC2CC[C@@H]1O (some centres not stated),Potency,[1],inactive
same,Potency,[2],inactive
same,Potency,[3],inactive
same,Potency,[4],inactive
same,Potency,[5],inactive
CC(C)[C@H]1CCC(CO)=C[C@@H]1/C=C(\CO)C(=O)O,Potency,[1],inactive
same,Potency,[2],inactive
same,Potency,[3],inactive
same,Potency,[4],inactive
CCC1CC2C(C)=CC3CCCCC3C2(C)C2(OC(=O)C(C)(O)OC2=O)O1 (configuration not stated),Potency,[1],inactive
same,Potency,[2],inactive
same,Potency,[3],inactive
same,Potency,[4],inactive
same,Potency,[5],inactive
CC(C)C(C#N)O[C@@H]1O[C@H](CO[C@@H]2OC[C@](O)(CO)[C@H]2O)[C@@H](O)[C@H](O)[C@H]1O (some centres not stated),Potency,[1],inactive
same,Potency,[2],inactive
same,Potency,[3],inactive
same,Potency,[4],inactive
same,Potency,[5],inactive
CNC(=O)COC(=O)NCCC1CCN(c2cccc(C)n2)CC1,Potency,[6],inactive
same,Potency,[2],inactive
same,Potency,[4],inactive
same,Potency,[5],inactive
O=c1c2ccccc2nc2n1CCC2O (configuration not stated),Potency,[6],inactive
same,Potency,[2],inactive
same,Potency,[4],inactive
same,Potency,[5],inactive
CC(/C=C/C1(O)C(C)CC(O)CC1(C)C)OC1OC(CO)C(O)C(O)C1O (configuration not stated),Potency,[1],inactive
same,Potency,[2],inactive
CC1C/C=C/C=C\CCCCC(O)C/C=C/C(=O)O1 (configuration not stated),Potency,[1],inactive
same,Potency,[2],inactive
same,Potency,[3],inactive
same,Potency,[4],inactive
same,Potency,[5],inactive
CC(NCc1ccc(OCc2cccc(F)c2)cc1)C(N)=O (configuration not stated),Potency,[1],inactive
same,Potency,[2],inactive
same,Potency,[3],inactive
same,Potency,[4],inactive
same,Potency,[5],inactive
COc1ccc(C(OC2OC(CO)C(O)C(O)C2O)C(C)O)cc1 (configuration not stated),Potency,[1],inactive
same,Potency,[2],inactive
same,Potency,[3],14.7 µM (active)
same,Potency,[4],inactive
same,Potency,[5],inactive
CCOC(=O)c1ccc(N(C)c2csc(-c3ccccc3)n2)cc1,Potency,[1],inactive
same,Potency,[2],inactive
same,Potency,[3],inactive
same,Potency,[4],inactive
same,Potency,[5],inactive
CC(C)c1nc(N(C)S(C)(=O)=O)nc(-c2ccc(F)cc2)c1/C=C/[C@@H](O)C[C@@H](O)CC(=O)O,Potency,[1],inactive
same,Potency,[2],inactive
same,Potency,[3],inactive
same,Potency,[4],inactive
same,Potency,[5],inactive
C[C@@H]1O[C@@H](O[C@H]2[C@H](O[C@H]3[C@H](O[C@H]4CC[C@@]5(C)C(CC[C@]6(C)C5CC=C5[C@@H]7CC(C)(C(=O)O)C[C@@H](O)[C@]7(C)CC[C@]56C)[C@@]4(C)CO)O[C@H](C(=O)O)[C@@H](O)[C@@H]3O)O[C@H](CO)[C@H](O)[C@@H]2O)[C@H](O)[C@H](O)[C@H]1O (some centres not stated),Potency,[1],inactive
same,"activity change, negative = inhibition",[2],0.24% [at 11.6 µM] (inactive)
same,"activity, negative = inhibition",[4],-2.21% [at 11.6 µM] (inactive)
CC1=CC2(O)/C=C/C(C)(O)CC(O)/C=C/C(=O)OC23C(=O)NC(CC(C)C)C3C1C (configuration not stated),Potency,[1],inactive
same,Potency,[3],inactive
same,Potency,[4],inactive
same,Potency,[5],inactive
CC(NC(=O)CC(=O)O)c1nc2ccccc2c(=O)[nH]1 (configuration not stated),Potency,[1],inactive
same,Potency,[2],inactive
same,Potency,[4],inactive
same,Potency,[5],inactive
CCOC(=O)N1CCC(NCCNC(=O)c2ccccc2C)CC1,Potency,[1],inactive
same,Potency,[2],inactive
same,Potency,[4],inactive
same,Potency,[5],inactive
Oc1cc(O)c2c(c1)OC(c1ccc(O)c(O)c1)C(O)C2 (configuration not stated),outcome,[7],inactive
same,outcome,[8],inactive
same,Potency,[9],inactive
same,Potency,[10],inactive
same,outcome,[11],inactive
same,outcome,[12],inactive
same,max response,[13],0.755% (inactive)
same,outcome,[14],inactive
same,outcome,[15],inactive
same,outcome,[16],inactive
CC(=O)[C@@H]1CC[C@]2(C(=O)O)CC[C@]3(C)C(CCC4[C@@]5(C)CC[C@H](O)C(C)(C)C5CC[C@]43C)C12 (some centres not stated),Potency,[1],inactive
same,Potency,[2],inactive
same,Potency,[3],inactive
same,Potency,[4],inactive
same,Potency,[5],inactive
